The results in this text go back to PubChem BioAssay (Tox21).

Molecules are shown by their SMILES. Inconclusive results are not listed. Activity calls are given as the source filed them. Unless noted, calls follow the shape of the dose curve; as a rule, active = well fitted curve in the direction sought with a large enough effect in the repeat runs; inconclusive = weak or mixed curves; inactive = no such curve, though single readings can be large; an effect the other way counts as inactive or inconclusive.

In assay [1] the target is Aryl hydrocarbon receptor (Homo sapiens) (UniProt P35869). Description: qHTS assay to identify small molecule that activate the aryl hydrocarbon receptor (AhR) signaling pathway (AID 743085). Also: nearly all actives have a fitted effect of over 15% in size. Also: potency is read from the fitted curve at half-maximal effect.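 As to activation: HG2L7.5c1 human HepG2 liver cells with stably integrated DRE-driven firefly reporter; series mostly up to about 70 µM.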 A digest of the protocol:
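HepG2 cells (HG2L7.5c1) stably carrying a firefly luciferase reporter driven by 20 dioxin responsive elements were exposed to compound for 24 h at 37C after a 5 h settling period; luminescence rise (ONE-Glo) indicated activation.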
In general terms: In qHTS, concentration-response curves come from the screen itself.

Assay [2] is described as follows: qHTS assay to identify small molecule that activate the aryl hydrocarbon receptor (AhR) signaling pathway - cell viability counter screen (AID 743086). Also: series mostly up to about 70 µM; nearly all actives have a fitted effect of over 45% in size. A digest of the protocol: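 Cytotoxicity counter screen: CellTiter-Fluor signal (30 min, 37 C) in 4000 HepG2 cells/well carrying the DRE-luciferase reporter, following 24 h compound exposure at 37 C.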
Assay [3] has as its target Peroxisome proliferator-activated receptor gamma (Homo sapiens) (UniProt P37231). As to the kind of experiment: qHTS assay to identify small molecule agonists of the peroxisome proliferator-activated receptor gamma (PPARg) signaling pathway (AID 743094; active = well fitted activation curve with a large enough effect in the signal ratio in the repeat runs, not every such curve was filed as active; the % refers to the signal ratio). A digest of the protocol:
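Reporter activation was scored by fluorescence of cleaved LiveBLAzer B/G substrate (1 h, room temperature) in PPARg-bla HEK293H cells previously treated 17 h at 37C with DMSO-dissolved compounds.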

For assay [4] the target is unchanged. As to the kind of experiment: qHTS assay to identify small molecule antagonists of the peroxisome proliferator-activated receptor gamma (PPARg) signaling pathway (AID 743191; calls by dose curve; also: series mostly up to about 63 µM; nearly all actives have a fitted effect of over 30% in size). A digest of the protocol:
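Beta-lactamase reporter under UAS control in HEK293H PPARg-bla cells; compound treatment 17 h at 37C. Read-out: fluorescence intensity after 1 h room-temperature incubation with LiveBLAzer B/G FRET substrate.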

Assay [5] can be described thus: qHTS assay to identify small molecule antagonists of the peroxisome proliferator-activated receptor gamma (PPARg) signaling pathway - cell viability counter screen (AID 743194). Also: nearly all actives have a fitted effect of over 55% in size. Particulars: Potency: co-treated with 50 nM rosiglitazone. In a few lines: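 Viability was measured as CellTiter-Glo luminescence in GeneBLAzer PPARg UAS-bla HEK293H cells. These cells had been exposed 17 h at 37 C to compounds together with rosiglitazone at 50 nM final, with the beta-lactamase readout taken in the same wells.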

Assay [6] is described as follows: qHTS assay for small molecule agonists of the antioxidant response element (ARE) signaling pathway - cell viability counter screen (AID 743203; calls by dose curve; also: nearly all actives have a fitted effect of over 55% in size). In a few lines:
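Viability counter screen: stably transfected ARE-bla HepG2 line, 16 hrs compound exposure at 37C/5% CO2, ATP-based CellTiter-Glo luminescence measured in the reporter wells.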

The nature of assay [7]: qHTS assay for small molecule activators of the heat shock response signaling pathway - cell viability counter screen (AID 743209). Also: nearly all actives have a fitted effect of over 50% in size. In a few lines:
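Viability of HSE-bla HeLa cells is measured with CellTiter-Glo in the wells already used for the reporter read. Compound exposure lasts 5 h at 37 C, and luminescence is read after 30 min at room temperature.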

Assay [8] in a line: qHTS assay for small molecule activators of the heat shock response signaling pathway (AID 743210; active = well fitted activation curve with a large enough effect in the signal ratio in the repeat runs, with a control signal flat, not every such curve was filed as active; the % refers to the signal ratio; also: series mostly up to about 63 µM). A digest of the protocol: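 Compound exposure lasted 5 h at 37 C in HeLa cells carrying a heat-shock-element-driven beta-lactamase reporter. Read-out: fluorescence intensity after 2.5 h room-temperature loading with LiveBLAzer B/G FRET substrate.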
A short description of assay [9]: qHTS assay to identify small molecule agonists of the peroxisome proliferator-activated receptor delta (PPARd) signaling pathway - cell viability counter screen (AID 743211). Also: nearly all actives have a fitted effect of over 55% in size. A digest of the protocol: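 PPARd-bla HEK293H cells (UAS-beta-lactamase reporter) were treated with compounds for 17 h at 37 C. Viability was then read in the same wells by CellTiter-Glo luminescence after 30 min at room temperature.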

Assay [10] can be described thus: qHTS assay to identify small molecule antagonists of the peroxisome proliferator-activated receptor delta (PPARd) signaling pathway - cell viability counter screen (AID 743213). Also: nearly all actives have a fitted effect of over 50% in size. A digest of the protocol: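 Viability counter-screen, qHTS format: PPARd-bla HEK293H, L165041 300 nM final, 17 h compound exposure at 37 C, CellTiter-Glo luminescence after 30 min RT.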
Assay [11] deals with Peroxisome proliferator-activated receptor delta (Homo sapiens) (UniProt Q03181). Description: qHTS assay to identify small molecule antagonists of the peroxisome proliferator-activated receptor delta (PPARd) signaling pathway (AID 743215; active = well fitted inhibition curve with a large enough effect in the signal ratio in the repeat runs, not every such curve was filed as active; the % refers to the signal ratio;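 also: cells stimulated with agonist L165041 at 300 nM final during compound exposure; series mostly up to about 62 µM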). In a few lines:
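Plated HEK293H PPARd-bla cells rested 5 h at 37 C and 5% CO2. Compound, then agonist L165041 at 300 nM final, was added; 17 h at 37 C followed. Substrate loading, 2 h room temperature, fluorescence measured.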

A short description of assay [12]: qHTS assay to identify small molecule agonists of the farnesoid-X-receptor (FXR) signaling pathway - cell viability counter screen (AID 743218). Also: nearly all actives have a fitted effect of over 45% in size. In a few lines:
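Viability of FXR-bla HEK 293T cells is measured by ATP-based CellTiter-Glo luminescence following 16 h compound treatment at 37 C and a prior 2 h room-temperature beta-lactamase substrate step.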

Assay [13] can be described thus: qHTS assay to identify small molecule antagonists of the farnesoid-X-receptor (FXR) signaling pathway - cell viability counter screen (AID 743221; active = well fitted cell-killing curve with a large enough effect in the repeat runs, not every such curve was filed as active; also: nearly all actives have a fitted effect of over 50% in size). A digest of the protocol:
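FXR-UAS-bla HEK 293T cells were treated with test compounds plus chenodeoxycholic acid (50 uM final) for 16 h at 37 C. Cell viability in the same wells was then read as CellTiter-Glo luminescence after 30 min at room temperature.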

Assay [14] in a line: qHTS assay to identify small molecule agonists of the vitamin D receptor (VDR) signaling pathway - cell viability counter screen (AID 743224). Also: series mostly up to about 63 µM; nearly all actives have a fitted effect of over 50% in size. In a few lines: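 Compounds were pin-transferred onto VDR-bla cells plated 4 h earlier; following 16 h incubation at 37C, cell viability was quantified by CellTiter-Glo luminescence after 30 min at room temperature.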
Assay [15] has as its target Peroxisome proliferator-activated receptor delta (Homo sapiens) (UniProt Q03181). As to the kind of experiment: qHTS assay to identify small molecule agonists of the peroxisome proliferator-activated receptor delta (PPARd) signaling pathway (AID 743212; calls by dose curve). In a few lines: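 Beta-lactamase reporter readout: a ratiometric FRET signal from the LiveBLAzer substrate after 2 h at room temperature. Compound exposure at 37 °C in PPARδ-bla HEK293H cells driven by an upstream activator sequence.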

Assay [16] has as its target Bile acid receptor (Homo sapiens) (UniProt Q96RI1). Description: qHTS assay to identify small molecule antagonists of the farnesoid-X-receptor (FXR) signaling pathway (AID 743217; active = well fitted inhibition curve with a large enough effect in the signal ratio in the repeat runs, not every such curve was filed as active; the % refers to the signal ratio). A digest of the protocol:
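Screen of the Tox21 10K library in quantitative HTS format using FXR-UAS-bla HEK 293T reporter cells. Agonist chenodeoxycholic acid, 50 uM final, added with compounds; 16 h incubation at 37 °C; beta-lactamase FRET fluorescence measured.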

A short description of assay [17]: qHTS assay for small molecule agonists of the antioxidant response element (ARE) signaling pathway (AID 743202; active = well fitted activation curve with a large enough effect in the signal ratio in the repeat runs, not every such curve was filed as active; the % refers to the signal ratio). A digest of the protocol:
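After 16 hours of compound treatment at 37 C, HepG2 cells with a stably integrated ARE-driven beta-lactamase reporter were loaded 2 hours at room temperature with LiveBLAzer B/G FRET substrate and fluorescence intensity measured.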

The target of assay [18] is Bile acid receptor (Homo sapiens) (UniProt Q96RI1). As to the kind of experiment: qHTS assay to identify small molecule agonists of the farnesoid-X-receptor (FXR) signaling pathway (AID 743220; active = well fitted activation curve with a large enough effect in the signal ratio in the repeat runs, not every such curve was filed as active; the % refers to the signal ratio). A digest of the protocol:
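FXR-UAS-bla HEK 293T cells carrying a UAS-driven beta-lactamase reporter were plated for 5 h at 37C/5% CO2, then exposed to DMSO-dissolved Tox21 10K compounds for 16 h at 37C. A LiveBLAzer B/G FRET substrate was loaded for 2 h at room temperature before fluorescence reading.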

Assay [19] has as its target Vitamin D3 receptor (Homo sapiens) (UniProt P11473). As to the kind of experiment: qHTS assay to identify small molecule agonists of the vitamin D receptor (VDR) signaling pathway (AID 743222; calls by dose curve). In a few lines:
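Fluorescence from cleaved LiveBLAzer B/G FRET substrate served as readout. VDR-bla cells had been treated 16 h at 37C with test compounds in DMSO, following a 4 h settling period, and substrate was loaded for 2 h at RT.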

Assay [20] shares this target. As to the kind of experiment: qHTS assay to identify small molecule antagonists of the vitamin D receptor (VDR) signaling pathway (AID 743223; active = well fitted inhibition curve with a large enough effect in the signal ratio in the repeat runs, not every such curve was filed as active; the % refers to the signal ratio). In a few lines:
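VDR-bla cells were plated, incubated 4 h at 37C, then given compound and 1alpha,25-dihydroxyvitamin D3 (3 nM final). After 16 h at 37C, LiveBLAzer B/G FRET substrate was added for 2 h at room temperature and fluorescence read.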

Chain of Bile acid receptor (Homo sapiens) (Q96RI1 whole entry, looked up): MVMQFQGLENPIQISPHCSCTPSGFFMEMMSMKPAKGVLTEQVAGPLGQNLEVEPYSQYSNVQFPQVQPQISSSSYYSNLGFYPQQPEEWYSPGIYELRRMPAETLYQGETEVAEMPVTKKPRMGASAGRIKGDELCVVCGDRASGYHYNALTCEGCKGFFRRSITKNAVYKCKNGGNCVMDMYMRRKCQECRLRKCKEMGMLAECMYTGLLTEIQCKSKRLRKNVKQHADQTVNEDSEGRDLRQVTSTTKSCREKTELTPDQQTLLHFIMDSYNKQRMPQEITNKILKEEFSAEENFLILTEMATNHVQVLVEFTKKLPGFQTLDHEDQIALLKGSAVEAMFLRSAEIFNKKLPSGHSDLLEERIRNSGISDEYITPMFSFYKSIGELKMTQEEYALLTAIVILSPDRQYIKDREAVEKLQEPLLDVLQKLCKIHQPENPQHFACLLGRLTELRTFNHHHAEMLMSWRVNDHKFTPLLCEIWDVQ
Chain of Aryl hydrocarbon receptor (Homo sapiens) (P35869 whole entry, looked up): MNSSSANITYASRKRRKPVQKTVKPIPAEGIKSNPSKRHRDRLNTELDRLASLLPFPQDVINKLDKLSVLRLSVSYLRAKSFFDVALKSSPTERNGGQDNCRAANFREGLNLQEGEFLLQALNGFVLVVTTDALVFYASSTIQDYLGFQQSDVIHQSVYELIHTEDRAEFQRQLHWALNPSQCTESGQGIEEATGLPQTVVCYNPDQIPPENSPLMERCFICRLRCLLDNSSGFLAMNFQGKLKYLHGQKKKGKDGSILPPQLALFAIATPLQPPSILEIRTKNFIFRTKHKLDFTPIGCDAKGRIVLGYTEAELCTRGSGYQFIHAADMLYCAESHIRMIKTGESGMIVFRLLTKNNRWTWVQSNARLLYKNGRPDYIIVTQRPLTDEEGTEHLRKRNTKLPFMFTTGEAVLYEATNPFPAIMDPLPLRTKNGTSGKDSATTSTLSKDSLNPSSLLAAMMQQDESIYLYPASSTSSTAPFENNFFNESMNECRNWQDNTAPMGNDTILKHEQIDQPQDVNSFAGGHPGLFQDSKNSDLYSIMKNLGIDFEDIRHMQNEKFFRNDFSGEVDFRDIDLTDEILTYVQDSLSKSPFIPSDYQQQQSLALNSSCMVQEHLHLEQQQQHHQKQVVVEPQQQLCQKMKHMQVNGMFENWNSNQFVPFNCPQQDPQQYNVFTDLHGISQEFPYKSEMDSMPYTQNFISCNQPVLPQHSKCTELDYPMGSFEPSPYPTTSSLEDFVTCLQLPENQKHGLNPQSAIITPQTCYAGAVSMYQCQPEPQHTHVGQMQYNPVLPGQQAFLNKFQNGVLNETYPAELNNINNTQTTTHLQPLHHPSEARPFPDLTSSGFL
Chain of Peroxisome proliferator-activated receptor delta (Homo sapiens) (Q03181 whole entry, looked up): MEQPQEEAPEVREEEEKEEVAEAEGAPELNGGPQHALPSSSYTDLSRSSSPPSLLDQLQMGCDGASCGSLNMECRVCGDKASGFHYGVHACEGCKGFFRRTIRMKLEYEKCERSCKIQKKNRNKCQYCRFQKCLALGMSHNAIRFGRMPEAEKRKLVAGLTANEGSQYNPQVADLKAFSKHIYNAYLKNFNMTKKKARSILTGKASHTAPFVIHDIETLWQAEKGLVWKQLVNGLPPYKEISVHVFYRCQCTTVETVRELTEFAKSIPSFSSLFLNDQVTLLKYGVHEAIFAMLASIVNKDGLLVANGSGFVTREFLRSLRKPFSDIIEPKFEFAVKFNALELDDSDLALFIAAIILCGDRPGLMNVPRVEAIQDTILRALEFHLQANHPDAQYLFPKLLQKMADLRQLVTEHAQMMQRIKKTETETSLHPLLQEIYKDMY
Chain of Vitamin D3 receptor (Homo sapiens) (P11473 whole entry, looked up): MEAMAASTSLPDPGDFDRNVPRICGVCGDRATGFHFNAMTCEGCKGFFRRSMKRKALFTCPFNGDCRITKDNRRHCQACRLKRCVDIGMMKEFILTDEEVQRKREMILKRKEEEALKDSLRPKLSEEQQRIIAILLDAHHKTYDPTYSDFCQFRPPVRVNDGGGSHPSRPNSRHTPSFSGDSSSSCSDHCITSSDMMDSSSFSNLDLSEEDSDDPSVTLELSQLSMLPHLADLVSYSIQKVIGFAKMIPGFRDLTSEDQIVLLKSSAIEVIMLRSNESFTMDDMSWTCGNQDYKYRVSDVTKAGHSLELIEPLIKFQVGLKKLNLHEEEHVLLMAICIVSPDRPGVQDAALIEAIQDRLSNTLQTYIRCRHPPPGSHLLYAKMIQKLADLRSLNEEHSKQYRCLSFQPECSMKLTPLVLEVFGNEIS
Chain of Peroxisome proliferator-activated receptor gamma (Homo sapiens) (P37231 whole entry, looked up): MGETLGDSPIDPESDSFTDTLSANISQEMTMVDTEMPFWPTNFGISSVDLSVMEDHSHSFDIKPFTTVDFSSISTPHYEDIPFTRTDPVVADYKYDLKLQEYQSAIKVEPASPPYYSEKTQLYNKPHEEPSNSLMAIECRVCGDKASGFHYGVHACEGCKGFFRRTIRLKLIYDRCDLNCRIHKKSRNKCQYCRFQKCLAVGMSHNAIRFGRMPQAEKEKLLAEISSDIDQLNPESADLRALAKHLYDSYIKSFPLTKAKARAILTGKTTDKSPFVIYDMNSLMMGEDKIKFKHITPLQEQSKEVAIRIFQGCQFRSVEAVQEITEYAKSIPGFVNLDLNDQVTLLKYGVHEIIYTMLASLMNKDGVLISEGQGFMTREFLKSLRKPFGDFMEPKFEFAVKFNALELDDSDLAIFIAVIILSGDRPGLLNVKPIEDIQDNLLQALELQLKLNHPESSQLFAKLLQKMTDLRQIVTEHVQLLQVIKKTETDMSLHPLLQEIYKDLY

For the compound `ClC(Cl)Br`, the Potency entry in assay [1], in assay [4], in [5], in [6], in assay [7] and in assay [9] was “inactive” in each case. In addition, the Potency entry in assay [12] and in assay [14] was “inactive” each time. In addition, the call in assay [2], in assay [3], in assay [8], in [10], in assay [11] and in assay [13] was inactive.
Consider `Cc1ncc(CNC(=O)N(CCCl)N=O)c(N)n1`, for which the Potency result in assay [1], in [4], in assay [5], in assay [6], in [7] and in assay [9] was “inactive” each time. The Potency result in assay [16] and in assay [14] was “inactive” in each case. The compound was classed as inactive in [2], in [3], in assay [8], in assay [15], in assay [10] and in [13].
Turning to `CC(C)CC#N`, the Potency entry in [1], in [4], in assay [5], in assay [17], in assay [6] and in assay [7] was “inactive” each time. Moreover, the Potency entry in [9], in assay [16], in assay [12] and in assay [14] was “inactive” throughout. Also, the result in assay [2], in assay [3], in assay [8], in [11], in [18] and in [13] was inactive. The outcome in assay [19] and in assay [20] was inactive.
Consider `CCOP(=O)(OCC)OP(=O)(OCC)OCC`, for which the Potency entry in assay [1], in [4], in assay [5], in assay [17], in assay [6] and in [7] was “inactive” each time. The Potency result in assay [9], in assay [16], in assay [12] and in assay [14] was “inactive” in each case. The call in assay [2], in [3], in [8], in assay [15], in assay [10] and in [11] was inactive. Besides, the compound was called inactive in assay [18], in assay [13] and in assay [19].
With `COP(=S)(OC)Oc1c(Cl)cc(C)cc1Cl`, the Potency in assay [1] was 48.6 µM (active). The compound was called inactive in [2], in assay [3], in assay [8], in assay [15], in [10] and in assay [11]. Also, the compound was classed as inactive in [13] and in assay [20]. Further, the Potency entry in assay [4], in [5], in assay [17], in assay [6], in assay [7] and in [9] was “inactive” in each case. Also, the Potency entry in [12] and in assay [14] was “inactive” throughout.
Turning to `COc1cc(OC)nc(Oc2cccc(Oc3nc(OC)cc(OC)n3)c2C(=O)O)n1`, the Potency entry in assay [1], in [4], in assay [5], in assay [7], in assay [9] and in assay [12] was “inactive” each time. Besides, the compound was called inactive in assay [2], in assay [3], in [8], in [15], in [11] and in assay [18]. Further, the outcome in [13] and in [20] was inactive.
In the case of `CCCCOC(=O)[C@@H](C)Oc1ccc(Oc2ccc(C#N)cc2F)cc1`, the Potency result in assay [1], in [5], in assay [6], in assay [7], in assay [9] and in assay [14] was “inactive” throughout. The outcome in assay [2], in [3], in assay [8], in [15], in assay [10] and in [13] was inactive. For the same compound, the compound was classed as inactive in [19] and in assay [20].
`CCS(=O)(=O)C(C)(C)S(=O)(=O)CC`: the Potency entry in assay [1], in assay [5], in assay [17], in [6], in [7] and in assay [9] was “inactive” throughout. Further, the Potency entry in assay [16], in [12] and in assay [14] was “inactive” throughout. Also, the outcome in [2], in assay [3], in [8], in [10], in [18] and in assay [13] was inactive. The compound was classed as inactive in assay [19] and in assay [20].
For `CC(N)=S`, the Potency result in assay [1], in [4], in [5], in assay [6], in assay [7] and in assay [9] was “inactive” each time. For the same compound, the Potency entry in assay [16], in assay [12] and in assay [14] was “inactive” in each case. Besides, the call in assay [2], in assay [3], in assay [10], in assay [18], in assay [13] and in assay [19] was inactive. Besides, the compound was called inactive in assay [20].
